VP16 counter: inhibits Gal4-VP16 luciferase reporter, ROR gamma counter-screen; Drosophila S2 Gal4-VP16 UAS-luciferase, luminescence, 20 h; Potency, µM (series often up to 53.6 µM), for inactives: at the highest dose activity, negative = inhibition, actives largely listed as inhibitors; hit rate 3.5% among 310,000; AID 2546;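 further: Gal4-VP16 expression switched on by copper sulfate through the metallothionein promoter; nearly all actives have a fitted effect of over 50% in size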
RORgamma inh: ROR gamma (mouse) transcription inhibition; P51450; Drosophila S2 Gal4-RORgamma UAS-luciferase reporter, 20 h; Potency, µM (series often up to 53.6 µM), for the others: top-dose activity change, negative = inhibition, most hits filed as inhibitors; hit rate 5.4% among 310,000; AID 2551; further: nearly all actives have a fitted effect of over 60% in size
Target sequence (P51450 whole entry, looked up, the tested form may be a part): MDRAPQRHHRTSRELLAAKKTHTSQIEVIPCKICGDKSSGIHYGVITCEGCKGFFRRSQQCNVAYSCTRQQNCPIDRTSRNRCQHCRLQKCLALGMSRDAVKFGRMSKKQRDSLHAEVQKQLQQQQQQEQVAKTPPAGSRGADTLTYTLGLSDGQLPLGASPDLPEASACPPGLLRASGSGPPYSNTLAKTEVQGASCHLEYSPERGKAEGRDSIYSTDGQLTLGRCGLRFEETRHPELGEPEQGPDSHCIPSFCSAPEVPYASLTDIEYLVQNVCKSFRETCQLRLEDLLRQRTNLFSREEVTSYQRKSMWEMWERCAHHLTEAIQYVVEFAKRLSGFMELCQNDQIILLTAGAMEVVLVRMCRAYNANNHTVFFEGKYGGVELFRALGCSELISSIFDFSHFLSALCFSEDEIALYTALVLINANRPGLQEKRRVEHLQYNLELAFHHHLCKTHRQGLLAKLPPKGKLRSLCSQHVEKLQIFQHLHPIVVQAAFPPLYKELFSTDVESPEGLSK
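A Gal4/UAS one-hybrid system in insect cells: metallothionein-promoter Gal4–ROR gamma fusion plus Photinus luciferase reporter. Copper sulfate 700 uM final, 20 hr ambient incubation, luminescent detection after 10 min with reagent.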
Luc counter: blocks Kinase-Glo luciferase, a counter-screen artifact; Potency, µM (doses to about 38.3 µM), for inactives: at the top dose activity change, negative = inhibition, usual class: inhibitors; Kinase-Glo luciferase, ATP luminescence, 8 min; hit rate 0.28% among 200,000; further: nearly all actives have a fitted effect of over 60% in size
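Luminescence was the read-out, taken after 8-minute incubation at ambient temperature. Luciferase turned over luciferin with 10 uM ATP in imidazole pH 7.2 buffer containing KCl, MgCl2, Tween 20 and BSA.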
An asterisk follows results filed as active; ? = inconclusive; nt = no result shown; [ ] = dose if it differs, or a comment. Shown are actives, neighbours in structure and some others; about 6.4% of the full set was active somewhere. The call rests on the fitted dose curve; in most records, active means well fitted curve in the direction sought with a large enough effect; inconclusive means small, poorly fitted or top-dose-only effect, or another doubt; inactive means no such curve, though single readings can be large; an effect the other way counts as inactive or inconclusive. On the % scale 0 is the no-effect control and ±100 the full control effect; potency means the concentration at half of the fitted maximal effect.

SMILES	VP16 counter	RORgamma inh	Luc counter
Cc1[nH]c(C)c(S(=O)(=O)N2CCN(c3cccc(Cl)c3)CC2)c1C(=O)N1CCCCC1	-6%	10%	nt
O=[N+]([O-])/C(C(Cl)=C(Cl)Cl)=C(\Sc1ccccc1)N1CCCCC1	-21%	15%	-5%
Cc1ccc(-c2nc(-c3ccc(Cl)cc3)sc2CC(=O)O)c(C)c1	-3%	?	0%
CN(C)Cc1c(C(=O)N/N=C/c2cccc3ccccc23)nnn1-c1nonc1N	-4%	6%	nt
Cc1oc(-c2ccc3c(c2)OCCO3)cc1C(=O)NC(CCC(=O)O)C(=O)O (stereo not drawn)	-17%	?	-2%
COc1cccc(CN2CCCC(CNC(=O)c3ccc(F)cc3)C2)c1OC (stereo not drawn)	2%	1%	0%
NCc1oc(-c2ccccc2)cc1C(=O)O	-2%	0%	-6%
O=C1C(=C2SCCCS2)CC/C1=C\c1ccc(F)cc1	3.5µM*	4.5µM*	11µM*
CCCC[C@@H]1C[C@H]1C(NC(=O)c1ccco1)c1ccccc1 (stereo partly drawn)	13%	7%	-3%
O=C(N/N=C/c1ccccn1)c1sc2ccccc2c1Cl	3.2µM*	2.8µM*	nt
CCCc1cc(=O)[nH]c(N/N=C/C=C\c2ccccc2)n1	4%[10 µM]	7.1µM*	4%
Cc1ccc(N2C(=O)CC(Sc3ncn[nH]3)C2=O)cc1C (stereo not drawn)	?	?	-1%
Nc1c(C(=O)N2CCOCC2)sc2nc3c(cc12)CCC3	?	?	11µM*
COC(=O)c1ccc(N2CCOCC2)c(NC(=O)c2ccco2)c1	-1%	-20%	nt
COC(=O)CNc1nc(Cl)nc(Nc2ccc(Cl)cc2)n1	5%	-4%	2%
O=C(Nc1cc(S(=O)(=O)N2CCCCC2)ccc1N1CCCCC1)c1ccncc1	6%	-13%	nt
CCOc1ccccc1N1CCN(C(=S)NCc2ccc(Cl)cc2)CC1	-9%	19%	-1%
COc1ccc2cc(C(=O)NCc3ccco3)c(=O)oc2c1	-18%	3%	-3%
Oc1cccc2ccc(/C=C/c3c(F)cccc3Cl)nc12	?	3.2µM*	?
CCc1c(C(=O)NNC(=S)NCCc2ccccc2)csc1C	?	?	4%
c1ccc(CCNc2ncnc3ccccc23)cc1	0.56µM*	1.1µM*	-5%
O=C(N/N=C/c1ccc(O)cc1O)c1ccncc1	0%	-23%	nt
Cc1cc(NC(=S)NC(=O)CC(C)C)ccc1Br	?	2.8µM*	-10%
C/C(Cc1ccccc1)=N\NC(=O)c1ccc(F)cc1	?	-13%	0%
COc1cc(/C=C2\SC(c3ccc(C)cc3)=NC2=O)ccc1O	10µM*	14µM*	2%
SMILES	VP16 counter	RORgamma inh	Luc counter
Cc1ccc(N=C2C(=S)N(c3ccc(C)cc3)C(=N)N2/N=C/c2ccc(Cl)cc2)cc1	3.2µM*	2.5µM*	-10%
NC(N)=N/N=C/c1cc([N+](=O)[O-])ccc1O	-8%	18%	4%
CCC1CCCCN1CCCNC(=O)c1nn(C)c2c1CS(=O)(=O)c1ccccc1-2 (stereo not drawn)	4%	-23%	nt
COc1ccc(N2CCN(CCCn3c(=S)[nH]c4ncccc4c3=O)CC2)cc1	-4%	?	2%
O=S(=O)(NCCS(=O)(=O)N1CCN(c2ccccc2)CC1)c1ccccc1	-15%	1%	nt
CC(=O)NC(=S)Nc1ccc([N+](=O)[O-])cc1C	0%	-30%	1%
Cc1ccccc1NS(=O)(=O)c1cc(C(=O)NCc2ccncc2)ccc1Cl	1%	0%	nt
O=C(O)c1c(-c2ccc(Cl)cc2)cn2ccccc12	19%	16%	-4%
COc1cccc(C(=O)N(C)CC2CCN(CCc3cccc(C(F)(F)F)c3)CC2)c1	5%	-11%	nt
Nc1c(C(=O)N2CCCC2)sc2nc3c(cc12)CCCCCC3	?	-28%	0%
O=C(Nc1ccc(F)cc1)c1ccc(Br)c(S(=O)(=O)N2CCOCC2)c1	-5%	?	nt
COc1ccc(-n2c(=O)c3c4c(sc3n3c(=S)[nH]nc23)CCC4)cc1	-13%	11µM*	nt
CC(C)CNc1nc(=S)nc(N(C)C)[nH]1	4.5µM*	1.8µM*	-2%
Cc1noc(C)c1C(=O)Nc1ccc(N(C)C)cc1	-9%	4%	nt
COc1cc(C)c(Br)cc1S(=O)(=O)NCCN1CCOCC1	3%	9%	1%
O=C(Nc1ccccc1Br)c1cc[n+]([O-])cc1	0%	6%	nt
Cc1cc(OC(C)C(=O)NNC(=O)Nc2ccc(F)cc2F)cc(C)c1Cl (stereo not drawn)	0%	-24%	nt
Cc1cc(C(=O)NNC(=S)NCc2ccco2)n(C)n1	-15%	-38%	7%
COc1ccc(C(C)C)cc1S(=O)(=O)NCc1ccccn1	-9%	13µM*	-3%
O=C(CCNS(=O)(=O)c1ccc(Cl)cc1)Nc1ccncc1	1%	-3%	nt
Cc1cccc(C(=O)Nc2sc(C)c(-c3ccccc3)c2C#N)c1	?	?	3%
Cc1cccc(NC(=S)NCCSc2ccc(Cl)cc2)c1	7.1µM*	3.2µM*	1%
Fc1ccc2nc(C(F)(F)F)cc(N3CCOCC3)c2c1	10%	-8%	nt
FC(F)(F)c1cccc(Cc2noc(CN3CCCCC3c3ccccn3)n2)c1 (stereo not drawn)	-8%	22µM*	1%
O=C(O)c1ccccc1C(=O)NCc1c(Cl)cccc1Sc1ccc(Cl)cc1	1%	24%	nt
SMILES	VP16 counter	RORgamma inh	Luc counter
COC(=O)CNC(c1ccccc1)c1cc(Br)ccc1NC(=O)CNC(=O)OCc1ccccc1 (stereo not drawn)	-16%	36%	2%
CCOc1ccccc1NC(=S)NC(=O)CCCOc1ccc(Cl)cc1Cl	22µM*	5µM*	2%
O=C(O)C=Cc1ccc(Cn2ccnc2)cc1	4%	-17%	1%
CCCOc1ccc(Cn2cnc3ccccc32)cc1	?	16µM*	1%
COC(=O)c1sccc1NC(=S)N1CCN(c2ccc(F)cc2)CC1	5%	-21%	5%
Cc1nc(N2CCOCC2)c2nc(-c3ccccc3)n(CC(C)(C)CN(C)C)c2n1	6%	-37%	0%
O=C(CCCn1c(=S)[nH]c2ccc(Br)cc2c1=O)N1CCN(c2ccccn2)CC1	?	7.1µM*	-1%
N[C@H](C(=O)O)c1ccc(C(=O)O)cc1	0%	-1%	0%
CCN1CNC(=S)N(c2ccccc2C)C1	5%	-38%	nt
Cc1sc2ncnc(NCCc3ccc(S(N)(=O)=O)cc3)c2c1C	2.5µM*	8.9µM*	-2%
CN(C)c1cc(-c2ccc([N+](=O)[O-])cc2)oc(=O)c1Cl	-7%	-2%	nt
NC(=O)C1CCN(C(=O)CN(C2CCCCC2)S(=O)(=O)c2ccc(F)cc2)CC1	2%	-3%	nt
Cc1ccc(-c2cc(NC(=O)CCl)n(-c3ccccc3)n2)cc1	5µM*	6.3µM*	-5%
C=CCN(c1ccccc1)S(=O)(=O)c1ccc(Cl)c(C(=O)OCC(=O)N(C)C2CCS(=O)(=O)C2)c1 (stereo not drawn)	-11%	41%	2%
COCCNC(=O)COC(=O)c1cc(-c2ccc(OC)cc2)nc2ccccc12	3%	-7%	-6%
O=C(O)c1ccc(-n2c(-c3ccccc3)n[nH]c2=S)cc1	-1%	6%	0%
COc1cccc(/C=N/NC(=O)CNC(=O)COc2cccc(C)c2)c1O	2.2µM*	0.28µM*	nt

Compound activity deposited in PubChem by National Center for Advancing Translational Sciences (NCATS).
